This is an account of results in PubChem BioAssay AID430 (Sanford-Burnham Center for Chemical Genomics, 2006).

About 1,100 (1.7%) of roughly 63,000 compounds were called active. This is one part of a sample in which actives are shown more often than they occur. Rule as the data show it: active = cytotoxicity above about 50%; inactive = the rest. Entries with a potency or affinity are not part of this list.

This assay is described as follows: HPDE-C7 pancreatic duct cell viability loss – fluorescence, HTS (AID 430).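 Also: cells exposed to compound for 48 hours before viability readout; 0% = vehicle and 100% = reference cytotoxic drug.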 As to conditions: HPDE-C7 pancreatic duct cells viability, at 10 µM, stronger effect = higher value.
For the molecule `O=C(NCc1ccco1)c1cc(-c2ccc(Cl)cc2)on1`, the cytotoxicity is 5.9% (inactive).
As for `N#Cc1c(SCc2ccccc2)nc(N2CCOCC2)c2c1CCCC2`, the cytotoxicity is 8.3% (inactive).
Regarding `COc1ccccc1-c1cc(-c2cc(Cl)ccc2O)n[nH]1`, the cytotoxicity is -8% (inactive).
As for `CCCC(c1nnnn1C(C)(C)CC)N(Cc1ccco1)Cc1cc2ccc(OC)cc2[nH]c1=O` (stereo not drawn), the figure is 72.9% (active); as for `CCOC(=O)c1cnc2c(C(=O)OC)cccc2c1NCCN1CCOCC1`, -10.4% (inactive); as for `O=C(Nc1ccc(Oc2ccc(S(=O)(=O)N3CCOCC3)cn2)cc1)c1ccco1`, 2.4% (inactive).
As for `COc1ccc(N2C(=O)CSC23C(=O)Nc2ccccc23)cc1OC` (stereo not drawn), the figure is -18.4% (inactive); as for `O=C1CC(c2cccnc2)c2cc3c(cc2N1)OCCO3` (stereo not drawn), 5.1% (inactive); as for `COc1cc(Cn2c(-c3nonc3N)nc3ccccc32)ccc1C`, 30.4% (inactive).
Take `CCCCCn1c(N(C)Cc2ccccc2)nc2c1c(=O)[nH]c(=O)n2C`: the cytotoxicity was -0.6% (inactive).
The value for `COc1ccc(CCN2C(=O)c3[nH]nc(-c4ccccc4O)c3C2c2ccccc2)cc1OC` (stereo not drawn) was 54.9% (active); that for `CCOC(=O)Cc1nnc(NC(=O)CSc2nnc3c4ccccc4n(C(C)C)c3n2)s1` was -15% (inactive); that for `Cc1ccc(C)c(Oc2nnnn2-c2ccccc2)c1` was -0.9% (inactive).
For `CCOc1ccc(-c2nc(N)nc(C)c2-c2ccc(OC)c(OC)c2)c(O)c1`, the cytotoxicity is 3.7% (inactive).
As for `O=C(Nc1ccc(Cl)cc1)Nc1ccccc1C(=O)NCc1ccco1`, the figure is 8.1% (inactive).
For `CC(C)Sc1nc(NCc2ccco2)c2c3c(sc2n1)COC(C)(C)C3`, the cytotoxicity is 83.4% (active).
The value for `COc1ccc(C2CC(c3ccccc3)Nc3nc(NC(=O)c4cccs4)nn32)cc1` (stereo not drawn) was -3.4% (inactive); that for `O=C(Cn1cnc2c(nnn2Cc2ccccc2F)c1=O)OCc1ccccc1` was -18.4% (inactive).
As for `CCOc1ccc(-c2n[nH]c(C)c2Oc2ccccc2OC)c(O)c1`, the figure is -2.5% (inactive); as for `Clc1ccccc1CNc1ncnc2nc[nH]c12`, 3.9% (inactive).
As to `COc1ccc(OC)c(N/C(=N\c2nc(C)cc(C)n2)NC(=O)c2ccco2)c1`, the cytotoxicity was -5.6% (inactive).
As for `COc1ccc(C2CC(c3ccccc3)Nc3nc(NC(=O)c4ccco4)nn32)cc1` (stereo not drawn), the figure is -5.5% (inactive); as for `O=C1CC(c2ccncc2)c2cc3c(cc2N1)OCCO3` (stereo not drawn), -10.2% (inactive).
As for `CCOC(=O)C1CCCN(C(=O)c2cn(CC)c3ccc(S(=O)(=O)N4CCCC4)cc3c2=O)C1` (stereo not drawn), the figure is -6.2% (inactive).
Consider `O=C(CCS(=O)(=O)c1cccc2nsnc12)N1CCN(C(=O)c2ccco2)CC1`, for which the cytotoxicity is -15.9% (inactive).
`COc1ccccc1-c1nc(-c2cccc(C)c2)no1`: the cytotoxicity is 9.9% (inactive).
Regarding `CCOC(=O)N1CCC(N2CCN(S(=O)(=O)c3ccc(NC(C)=O)cc3)CC2)CC1`, the cytotoxicity is -12.8% (inactive).
As for `CCC(NC(=O)Nc1ncccc1C)(C(F)(F)F)C(F)(F)F`, the cytotoxicity is -6.7% (inactive).
The value for `Cc1ccc2nc(NCCO)nc(-c3ccccc3)c2c1` was 16.6% (inactive).
As to `COc1cc(OC)cc(-n2nnnc2SCC(=O)N2CCCC2)c1`, the cytotoxicity was -7.2% (inactive).
With `CC(C)C(NC(=O)OCc1ccccc1)C(=O)NCC(=O)OC(C)(C)C` (stereo not drawn), the cytotoxicity is 5.4% (inactive).
`C=C(C)COc1ccc(-c2nc(N)ncc2Oc2ccccc2OCC)c(O)c1`: the cytotoxicity is 7.3% (inactive).
For `O=C(CCNS(=O)(=O)c1cccs1)Nc1ccccc1F`, the cytotoxicity was -34.3% (inactive).
The value for `Cn1c(CNC(=O)c2ccc(F)cc2)nc2ccccc21` was 0.8% (inactive).
On to `Cc1nc(CNS(=O)(=O)c2ccc3c(c2)CCCC3)cs1`, for which the cytotoxicity is -11.4% (inactive).
Regarding `c1ccc(-n2c(Sc3cnccn3)nnc2-c2cccs2)cc1`, the cytotoxicity was -0.3% (inactive).
`Cn1c(=O)c2cn(-c3ccc4c(c3)OCCO4)cc2n(C)c1=O`: the cytotoxicity is -24.9% (inactive).
Consider `CCCOC(=O)Nc1nc2ccccc2o1`, for which the cytotoxicity is -8.2% (inactive).
The value for `OCCSc1nc(-c2cccnc2)nc2ccccc12` was 5.1% (inactive); that for `CCOC(=O)Nc1sc(=S)n(C)c1C` was -8.2% (inactive); that for `O=C(NC1CCCCCCC1)c1c(O)c2ccccc2[nH]c1=O` was -13.7% (inactive).
The value for `Cn1nnnc1SCC(=O)NCCc1ccc(Cl)cc1` was -8.2% (inactive); that for `CCOC(=O)c1ccccc1NC(=O)COC` was -3.8% (inactive).
For the molecule `CCOC(=O)c1ccc(N=c2sc(C(=O)OC)cc(=O)n2C2CC2)cc1`, the cytotoxicity was 23.6% (inactive).
For the molecule `CSc1ccc(/C=N/n2nnnc2N)cc1`, the cytotoxicity is -10.4% (inactive).
Turning to `COc1ccc(C(C)=O)cc1COC(=O)c1cc(C)oc1C`, the cytotoxicity is 2.5% (inactive).
The value for `COc1ccc(Nc2cc(=O)n(C3CCCCC3)c(=O)[nH]2)c(OC)c1` was -11.4% (inactive); that for `O=c1oc2ccccc2n1CSc1nc2ccccc2s1` was -4% (inactive); that for `CCOC(=O)c1[nH]c2ccccc2c1NC(=O)CN1CCCCC1` was -4.1% (inactive).
The value for `Cn1c(NCc2ccccc2)nc2c1c(=O)n(Cc1ccccc1)c(=O)n2C` was 5.6% (inactive).
Turning to `CCCC(=O)NCCCc1nc2ccccc2n1CC`, the cytotoxicity is -20.4% (inactive).
Regarding `CCC(C(=O)c1ccc(O)cc1)c1ccccc1` (stereo not drawn), the cytotoxicity is 9.4% (inactive).
In the case of `Cc1ccc(S(=O)(=O)N(CC(=O)O)Cc2ccccc2)cc1`, the cytotoxicity is -7.6% (inactive).
On to `COCCNC(=O)CN(CC1CCCO1)C(=O)CCC(=O)Nc1ccccn1` (stereo not drawn), for which the cytotoxicity is -5.6% (inactive).
As for `C=CCOC(=O)c1[nH]c2c(c1C)C(=O)CC(c1ccco1)C2` (stereo not drawn), the figure is 74.9% (active); as for `COc1ccc(OC(=O)c2cc3ccccc3o2)cc1`, -0.5% (inactive).
Consider `COc1ccc(-c2noc(C3CCCN(C(=O)c4cccs4)C3)n2)cc1` (stereo not drawn), for which the cytotoxicity was -9% (inactive).
In the case of `COc1ccccc1N1CC(O)=C(c2nc3ccccc3c(=O)[nH]2)C1=N`, the cytotoxicity was 26.8% (inactive).
As for `COc1ccc(-c2ccc(NCCC3=CCCCC3)nn2)cc1OC`, the figure is 18.1% (inactive).
As for `COc1ccc(CNC(=O)C2COc3ccccc3O2)c(OC)c1` (stereo not drawn), the figure is -4.4% (inactive).
The value for `CCOc1cc(C#N)c(NC(=O)c2ccnn2C)cc1OCC` was 23.5% (inactive); that for `CCOC(=O)c1c(C)c(C(=O)Nc2ccc3c(c2)OCCO3)c(C)n1CC` was 17.2% (inactive); that for `COC(=O)c1ccc(Cl)c(NC(=O)CN2CCOCC2)c1` was 0.1% (inactive).
